Assay outcomes as filed in PubChem BioAssay.
eIF4H inh: inhibitors of RNA binding by human eIF4H | Q15056 | hit rate 0.94% among 290,000 | inhibition, % at 35 µM | eIF4H fluorescence polarization binding assay;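 note: calls also rest on retests at 20 µM and on dose response follow-up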
MLLE-PAM2 inh: blocks PAM2 peptide binding to the PABP1 MLLE domain | P11940 | GST-MLLE / FITC-PAM2 fluorescence polarization | inhibition, % at 20 µM | hit rate 0.36% among 360,000 | AID 588489; in the data active = inhibition above about 35%, passing the limit was not always enough;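 note: plate controls were DMSO wells with GST-MLLE for no effect and wells lacking GST-MLLE protein for full effect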
PABP polyA inh: PABP-poly(A) binding inhibition; P11940; inhibition, % at 35 µM; PABP-poly(A) RNA binding, fluorescence polarization; hit rate 1% among 290,000; AID 2014;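 note: calls also rest on retests at 20 µM and on dose response follow-up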
eIF4E 4G PPI: eIF4E/eIF4G interaction inhibition in translation initiation | AID 782 | inhibition, % at 21.7 µM | hit rate 0.37% among 220,000 | TR-FRET eIF4E-eIF4GI(517-606) binding, 2 h;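 active = inhibition above about 30%, limit read from the data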;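 note: 0% = full FRET control wells and 100% = background wells lacking eIF4GI fragment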
PERK inh: human PERK inhibition, primary cell-based screen; Q9NZJ5; CHO PERK-DD fusion, SEAP luminescence translation reporter; inhibition, % at 5.6 µM; hit rate 0.17% among 220,000;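 active = inhibition above the mean inhibition of all tested compounds plus 3 SD, set separately per screening campaign, cut at about 2.9% in these data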;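 note: PERK kinase domain activated by AP20187 dimerizer at 100 nM; 0% = DMSO with dimerizer and 100% = rapamycin at 8.4 µM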
The depositor's hits bear a star; ? = inconclusive; . = no result shown; + = active, no number; [ ] = another dose, or the depositor's remark. This is a sample that favours compounds with a hit; in the whole collection about 1.6% have one here. Unless noted, the rule behind the calls is not given here.

SMILES	eIF4H inh	MLLE-PAM2 inh	PABP polyA inh	eIF4E 4G PPI	PERK inh
CC(=O)C1=C(C)NC(SCC(=O)c2ccc(Cl)c(Cl)c2)=C(C#N)C1c1ccco1 (stereo not drawn)	71*	-32	60*	.	0
c1ccn2cc(-c3ccc4c(c3)OCO4)cc2c1	64*	-10	46	8	0
Cc1[nH]c(=O)[nH]c(=O)c1C=CC(=O)NC(CO)CS(=O)Cc1ccccc1 (stereo not drawn)	.	-2	.	.	.
CN(C)CCSc1nc(O)c(-c2ccccc2)c(=O)n1-c1ccccc1	-6	15	12	7	0
COc1cccc2c(=O)n(CC(=O)Nc3ccccc3F)ccc12	?	2	12*	4	0
COc1cccc(S(=O)(=O)N(C)C[C@H]2OCc3cn(nn3)CCCC(=O)N([C@@H](C)CO)C[C@@H]2C)c1	.	-2	.	.	.
C/C(=N\NC(=O)COc1cccc(Cl)c1)c1ccc2c(c1)OCCO2	+	-8	116	2	1
COc1ccc(NC(=S)Nc2ccccc2)cn1	?	25	7	-4	0
CCCCOC(=O)CSc1nnc(-c2cc(OC)c(OC)c(OC)c2)o1	-4	-14	9	-3	1
OC1CNc2c(ccc3ccccc23)C1 (stereo not drawn)	.	13	.	.	.
COCCN(C(=O)c1ccc2c(c1)C(=O)N(c1ccccc1Cl)C2=O)c1c(N)n(CC(C)C)c(=O)[nH]c1=O	.	7	.	.	.
O=C(CC(Sc1ccccc1)c1cccs1)c1ccco1 (stereo not drawn)	-4	37*	-5	1	2
CC(=O)Nc1ccc(-c2ccnc3c2CC(C(=O)Nc2cccc(C(F)(F)F)c2)O3)cc1 (stereo not drawn)	.	6	.	.	.
O=S1(=O)CC(O)C(Nc2ccccc2)C1 (stereo not drawn)	+	7	67	1	0
CCCCCCCCCCCCCCCC[n+]1ccc(/C=N/O)cc1	13	4	10	70*[fluorescence artefact?]	-1
Cc1cc(NC(=O)COC(=O)C2CC(=O)N(c3cccc(C)c3C)C2)no1 (stereo not drawn)	-4	-3	-1	.	.
S=c1[nH]nc(-c2ccco2)n1/N=C/C=C/c1ccccc1	-7	-20	1	9	0
Cc1ccc(NS(=O)(=O)c2cc3c4c(cccc4c2)C(=O)NC3=O)cc1C	57	0	39*	-1	-1
COCCNC(=O)C1CC(c2cccc(F)c2)=NO1 (stereo not drawn)	-1	2	4	60*	.
Cc1nc2cc(-c3ccsc3-n3c(C)ccc3C)[nH]n2c(=O)c1Cl	85*	4	83*	1	2
COc1ccc(Br)c(C(=O)OCC(=O)N2CCC(Cc3ccccc3)CC2)c1	.	-6	.	.	.
O=C(COC(=O)[C@@H]1CCCN1S(=O)(=O)c1ccccc1F)NCc1ccc2c(c1)OCO2	.	-1	.	.	.
CN1CCN(S(=O)(=O)c2ccc(F)cc2)CC1	.	4	.	.	.
Cc1cccc(N=C2N=C(N)c3ccccc32)c1	-6	-12	-7	0	1
COc1ccc(NC(=S)Nc2cccc3cnccc23)cc1	57	20	+	0	0
SMILES	eIF4H inh	MLLE-PAM2 inh	PABP polyA inh	eIF4E 4G PPI	PERK inh
COC(=O)c1sc(N2C(=O)C(O)=C(C(=O)c3ccc(C)o3)C2c2ccco2)nc1C (stereo not drawn)	52*	-19	34*	.	.
O=C(NNC(=O)C1CC(=O)N(Cc2ccccc2)C1)c1ccc(F)cc1 (stereo not drawn)	.	-8	.	.	.
CCOC(=O)CSc1nc2ccsc2c(=O)[nH]1	86	-11	58*	-2	-1
C/C(=N\NC(=S)NCCc1ccccc1)c1cccc(Br)c1	-9	39*	-6	-2	2
O=S(=O)(c1ccc2nc(-c3ccco3)c(-c3ccco3)nc2c1)N1CCOCC1	95*	23	82*	23	0
COc1cc(/C=C2/S/C(=N/S(=O)(=O)Cc3ccccc3)NC2=O)c([N+](=O)[O-])cc1OC	1	9	4	-6	3.0*
NS(=O)(=O)c1cc(C(=O)NC2CCSc3ccccc32)ccc1Cl (stereo not drawn)	106*	11	90*	.	.
C=C(C(=O)Nc1ccccc1)c1ccc(C)cc1	.	17	.	.	.
COc1ccc(NC(=O)Nc2cccc3c2O[C@@H](CN(C)S(=O)(=O)c2cn(C)cn2)[C@@H](C)CN([C@H](C)CO)C3=O)cc1	.	-3	.	.	.
Cn1nc(C(C)(C)C)cc1C(=O)Sc1cccc(Br)c1	-2	44*	-1	0	0
Cc1noc(C)c1S(=O)(=O)N(C)C[C@H]1Oc2ccc(NC(=O)Cc3ccccc3)cc2C(=O)N([C@H](C)CO)C[C@@H]1C	.	5	.	.	.
